# Source: PubChem BioAssay
# In the library only some 0.82% were active in any assay of this set; here they are far more common.
# PrPC surface inh = cell surface PrPC inhibition, primary TR-FRET screen | P04156 | TR-FRET read-out | inhibition, % at 13.8 µM | actives 0.43% (n = 370,000); in the data active means inhibition above about 24%; further: 0% = median of the test wells and 100% = reference compound wells
# TcdB inh = blocks C. difficile toxin B glycohydrolase activity; P18177; TcdB glycohydrolase enzymatic assay, plate reader; inhibition, % at 9.99 µM; actives 0.24% (n = 350,000); AID 652162; in the data active means inhibition above about 10%
# DUSP3 inh = blocks human VHR1 dual specificity phosphatase; P51452; recombinant VHR phosphatase, pNPP absorbance; inhibition, % at 13.3 µM; actives 0.52% (n = 290,000); in the data active means inhibition above about 50%
# Target sequence (P51452 whole entry, looked up): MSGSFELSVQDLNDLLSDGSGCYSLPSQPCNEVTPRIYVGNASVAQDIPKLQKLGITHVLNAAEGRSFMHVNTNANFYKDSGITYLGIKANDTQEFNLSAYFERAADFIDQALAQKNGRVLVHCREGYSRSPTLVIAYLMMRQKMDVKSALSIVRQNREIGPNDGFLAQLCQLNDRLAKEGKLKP
# The depositor's hits bear a star; . = no result shown.
SMILES,PrPC surface inh,TcdB inh,DUSP3 inh
CCOC(=O)N1CCN(c2c(-c3ccc(C)cc3)c(=O)c2=O)CC1,-21,.,54*
O=c1c2ccccc2[nH]c(=S)n1-c1cccnc1,8,1,17
CCNC(=O)C[C@@H]1CC[C@H]2[C@H](COc3ccc(NC(=O)c4cccs4)cc3C(=O)N2C)O1,.,0,.
COc1ccccc1Oc1cn[nH]c1-c1ccc(O)cc1O,2,19*,1
O=C(N[C@H]1C=C[C@H](CC(=O)N2CCCCC2)O[C@H]1CO)c1cccc(F)c1,.,-5,.
O=[N+]([O-])c1ccc(CP(=O)(c2ccccc2)c2ccccc2)cc1,-21,1,56*
S=C(NCCN1CCOCC1)Nc1ccc(Nc2ccccc2)cc1,0,31*,49
CN1C(=O)CC(Nc2cccc3cccc(N)c23)C1=O (configuration not stated),.,.,58*
O=C(NC(Cc1ccccc1)c1ccc2c(c1)OCCCO2)c1ccccc1F (configuration not stated),-18,.,52*
CC(C)NC(=O)N(C)C[C@H]1Oc2cc(-c3ccncc3)ccc2S(=O)(=O)N([C@H](C)CO)C[C@H]1C,.,-1,.
O=C(O)COn1c(-c2ccc(Cl)cc2)nc2ccc(Cl)cc21,0,10*,3
Cc1ccc(C(=O)Nc2ccccn2)cc1S(=O)(=O)N1CCOCC1,2,1,.
Cc1ccc(CSC2=NCCN2C(=O)C2CC2)cc1,0,.,-1
O=C(Nc1nccs1)[C@@H]1[C@@H](CO)[C@@H]2Cn3c(cccc3=O)[C@H]1N2C(=O)C1CCCCC1,.,1,.
Cn1c(=O)c2sccc2n2c(CCCC(=O)NCc3cccnc3)nnc12,-5,1,-12
COc1cccc(C2NC(=S)NC(C)=C2C(=O)c2ccccc2)c1OC (configuration not stated),11,3,-16
CCC(C(=O)NCCCN1CCN(CC)CC1)n1nc(C)n2c(cc3occc32)c1=O (configuration not stated),3,1,-8
Cc1cc(C(=O)NCCCOC(C)C)c2ccccc2n1,-4,.,50*
CN1c2ccc(-c3ccccc3)cc2[C@@H]2[C@@H](CCN2C(=O)CN2CCOCC2)[C@H]1CO,.,0,.
Cc1noc(C)c1NC(=O)N(C)C[C@H]1Oc2ccc(NC(=O)c3ccncc3)cc2C(=O)N([C@@H](C)CO)C[C@@H]1C,.,-1,.
C[C@@H]1CCCCO[C@@H](CN(C)C(=O)C2CCCCC2)[C@H](C)CN([C@H](C)CO)C(=O)c2cc(NC(=O)Nc3ccc4c(c3)OCO4)ccc2O1,.,0,.
COc1ccc(/C=C2\SC(=S)N(CCC(=O)Nc3ccc(C(=O)O)cc3)C2=O)cc1,-9,3,52*
O=S(=O)(c1cccc(F)c1)N1CC[C@@H]2[C@H]1c1cc(C#Cc3ccccc3F)ccc1N[C@@H]2CO,.,-2,.
C[C@@H](NC(=O)C[C@H]1CC[C@@H](NC(=O)c2cccnc2)[C@H](CO)O1)c1ccccc1,.,0,.
COc1ccccc1CN1C(=O)c2cccc3cccc(c23)C1=O,2,.,32
SMILES,PrPC surface inh,TcdB inh,DUSP3 inh
C[C@H](NC(=O)C[C@@H]1C[C@@H]2c3cc(NC(=O)CC4CC4)ccc3O[C@@H]2[C@H](CO)O1)c1ccccc1,.,0,.
O=C(Nc1ccc(Nc2ccccc2)cc1)c1ccccc1,5,1,.
O=C(NCCc1ccc(Cl)cc1)C1CCN(S(=O)(=O)c2ccc(Br)s2)CC1,0,16*,-18
O=C(O)c1cc(O)c2c(c1)[C@@H]([C@H]1c3cc(C(=O)O)cc(O)c3C(=O)c3c(O[C@@H]4O[C@H](CO)[C@@H](O)[C@H](O)[C@H]4O)cccc31)c1cccc(OC3O[C@H](CO)[C@@H](O)[C@H](O)[C@H]3O)c1C2=O (some centres not stated),62*,-39,.
CCOC(=O)N1CCN(S(=O)(=O)c2ccc(C(=O)NNc3nc4c(C)cccc4s3)cc2)CC1,-4,1,-7
CO[C@@H]1CN(C)C(=O)c2cc(NC(=O)NC(C)C)ccc2OC[C@H](C)N(C)C[C@@H]1C,.,-1,.
Nc1cc(N)cc(C(=O)OCC(=O)Nc2cc(S(=O)(=O)N3CCCCC3)ccc2Cl)c1,7,11*,28
Nc1c(N2CCOCC2)cc(Cl)c2nonc12,-28,.,-1
Nc1c(N2CCCC2)cc(Cl)c2nonc12,.,.,56*
NC(=O)c1cc(S(=O)(=O)NCc2ccccc2)cs1,-4,2,-20
CCNc1nc(-c2cc(C)n(Cc3ccco3)c2C)cs1,-2,0,2
O=C(Nc1ccc2c(c1)OCCO2)C1CCCN1S(=O)(=O)c1ccc(Cl)cc1 (configuration not stated),10,.,4
CC(=O)N1CCN=C1SCc1ccc(Br)cc1,6,1,53*
C[C@@H]1CN([C@H](C)CO)C(=O)c2cc(NC(=O)CCC(F)(F)F)ccc2O[C@@H](C)CCCCO[C@@H]1CN(C)Cc1ccc(Cl)c(Cl)c1,.,0,.
Cc1noc(C)c1S(=O)(=O)Nc1cccc2c1O[C@H](CN(C)CC1CC1)[C@H](C)CN([C@H](C)CO)C2=O,.,-2,.
COc1ccc(C(=O)NN/C=C/C(=O)c2ccc(Br)cc2)cc1,-4,0,.
CCN1CCN(CCC(=O)Nc2cc(OC)cc(OC)c2)CC1,8,-4,51*
O=c1[nH]nc(-c2cc(-c3ccccc3)nc3ccccc23)o1,-18,16*,.
CCOC(=O)N(C)C[C@H]1OCc2ccccc2-c2ccccc2C(=O)N([C@@H](C)CO)C[C@H]1C,.,1,.
Cc1ccc(/C(O)=C2/C(=O)C(=O)N(c3ccccn3)C2c2ccc(F)cc2)cc1 (configuration not stated),11,-1,26
COc1ccc(CNC(=O)C(=O)c2cn(CC(=O)N3CCCC3)c3ccccc23)cc1,-11,0,5
CCOC(=O)c1ccc2[nH]c(C)c(CCC(C)=O)c(=O)c2c1,1,.,-2
O=C(Nc1sc2c(c1C(=O)O)CCC2)c1ccc(F)cc1,1,7,-6
CC(C)CC#Cc1cnc2c(c1)C(=O)N([C@H](C)CO)C[C@H](C)[C@@H](CN(C)Cc1cccc(F)c1)O2,.,1,.
O=C(C[C@@H]1CC[C@@H]2[C@H](COC[C@@H](O)CN2Cc2cccc(F)c2)O1)NCC1CCCCC1,.,1,.
SMILES,PrPC surface inh,TcdB inh,DUSP3 inh
Cc1cc(=O)n(C)c2ccccc12,9,0,2
CCCN(C)C[C@H]1OCCCC[C@H](C)Oc2ccc(NC(=O)Nc3cccc4ccccc34)cc2C(=O)N([C@@H](C)CO)C[C@H]1C,.,1,.
COCCNc1oc(/C=C/c2ccccc2)nc1C#N,-12,12*,4
CCOc1ccc2c(C)nc(NC3=NC(C)(C)C=C(C)N3)nc2c1,14,11*,-4
COc1ccc(C(=O)Nc2ccc3c(c2)C(=O)N(C)C[C@H](OC)[C@@H](C)CN[C@@H](C)CO3)cc1,.,0,.
C[C@@H]1CN([C@H](C)CO)C(=O)c2cc(NS(=O)(=O)c3cn(C)cn3)ccc2O[C@H]1CN(C)Cc1ccc2c(c1)OCO2,.,0,.
